Screens: PubChem, SRMLSC
DPM-DC inhibit – blocks S. pneumoniae diphosphomevalonate decarboxylase | purified DPM-DC, PK/LDH coupled NADH fluorescence | calls only at 10 µM | hit rate 0.49% among 65,000 | AID 556;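 active = the 320 compounds with the highest percent inhibition in the single-dose primary screen, excluding strongly autofluorescent ones, cut at about 32% in these data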;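 note: kinetic rate of NADH fluorescence loss reporting ADP formed by the decarboxylase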
Abs 340nm – compounds absorbing at 340 nm | 65,000 tested, under 10 active | AID 708 | compound absorbance at 340 nm, fold over control | fold change at 10 µM;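 active = at 10 µM dose, initial 340 nm absorbance at least 2 fold that of control wells; inactive = change under 2 fold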;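 note: initial absorbance extrapolated from kinetic A340 decline of NADH oxidation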
Fluor 339 460 – intrinsic fluorescence of library compounds, ex339/em460 – biochemical, MLSMR library, data from DPM-DC assay, artefact control, profiling panel; hit rate 5.5% among 65,000; compound autofluorescence, ex339/em460 nm, NADH buffer; hits give high values; 1 = no-compound wells, NADH background; AID 709; fluorescence fold increase at 10 µM;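 active = at 10 µM, mean starting fluorescence two-fold or more over control wells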;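 note: signal is the first read of a kinetic run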
MK inhibit – S. pneumoniae mevalonate kinase inhibition; purified MK, PK/LDH-coupled NADH absorbance 340 nm; AID 555; hit rate 0.48% among 65,000; inhibition, % at 10 µM;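 active = ranked among the strongest by inhibition in the single 10 µM screen, a fixed top-ranked set picked for dose follow-up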
PMK inhibit – S. pneumoniae PMK inhibition | hit rate 0.49% among 65,000 | purified PMK, PK/LDH-coupled NADH absorbance 340 nm | inhibition, % at 10 µM;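 active = top-ranked compounds by inhibition in the single 10 µM screen, taking a fixed number of the strongest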
NADH coupling – inhibitors of enzymes used to reach an NAD/NADH endpoint; coupled PK/LDH NADH assays, four targets; IC50, µM (doses to about 10 µM); hit rate 0.02% among 65,000; AID 774;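 active = single-dose screening hits from any of four coupled enzyme assays that gave an IC50 when retested across doses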;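 note: the DPM-DC format reads NADH fluorescence rather than 340 nm absorbance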
Of the large screens only hits and unclear results are named; the others gave an inactive call; [ ] = remark or other dose. A selection: hits, their analogues and other compounds. The true share with any hit is near 6.8%.

Cc1cc(NC(=O)c2ccccc2-c2ccccc2C(=O)O)no1	none
Cc1nnc2sc(-c3ccc(-c4ccc(Cl)c(C(F)(F)F)c4)o3)nn12	Fluor 339 460 3.7 (not shown: DPM-DC inhibit)
c1ccn2c(c1)nc1c2nc2ccccn21	Fluor 339 460 3.83 (not shown: DPM-DC inhibit)
COc1cc(OC)cc(-c2nc(-c3ccccc3)no2)c1	none
CCOC(=O)Nc1sc2c(c1C(=O)OCC)CCC2	none
O=C1C2CC=C(Cl)CC2C(=O)N1CN(Cc1ccco1)CN1C(=O)C2CC=C(Cl)CC2C1=O (stereo not given)	none
Nc1ccc2nc(-c3ccc(Cl)cc3)[nH]c2c1	Fluor 339 460 2.1 (not shown: DPM-DC inhibit)
COCc1ccc2oc(C(=O)O)cc2c1	none
CCc1cc2c(=O)c(-c3nc4ccccc4n3C)c(COCC(=O)O)oc2cc1O	none
COC(=O)C1=C(C)NC2=C(C(=O)CC(C)(C)C2)C1c1cccc(C)n1 (stereo not given)	Fluor 339 460 3.68 (not shown: DPM-DC inhibit)
CCOc1ccc2[nH]c(=O)c(CN(CCO)C(c3nnnn3C3CCCCC3)C(C)C)cc2c1 (stereo not given)	none
CCCN(CCC)CCCNC(=O)c1cc2c(=O)n(C)c3ccccc3c2n1C	none
O=C1NC2c3ccccc3C(=O)N2c2c1cnn2-c1ccccc1 (stereo not given)	none
CCOC(=O)C(CC)Sc1nc(-c2ccc(OC)cc2)nc2c1c(=O)n(C)c(=O)n2C (stereo not given)	Fluor 339 460 4.98 (not shown: DPM-DC inhibit)
Cc1cc(C)n2c(Br)c(CSc3nc4ccccc4o3)nc2n1	Fluor 339 460 2.6
Cc1c(C)c2cc(Cl)c(O)c(CN(C)C)c2oc1=O	Fluor 339 460 2.31 (not shown: DPM-DC inhibit)
CCSc1ccc2nnc(-c3ccc(F)cc3)n2n1	Fluor 339 460 2.04
COc1ccc(C2Nc3ccccc3C(=O)N2O)cc1OC (stereo not given)	none
CCOC(=O)NC1(NC2CCCCC2)Oc2ccccc2O1	none
COc1ccc(-c2[nH]nc3oc(=O)cc(C)c23)cc1	Fluor 339 460 2.2 (not shown: DPM-DC inhibit)
COc1nc(-c2ccccc2)ccc1-c1noc(-c2ccco2)n1	none
Nc1cc(C(=O)O)ccc1Nc1ccc(F)c(F)c1	none
N#Cc1nc(COc2cccc(Cl)c2)oc1N1CCCC1	none
O=C(COc1ccc2c(c1)C(=O)CC1(CCCCC1)O2)NCc1ccccn1	Fluor 339 460 5.1 (not shown: DPM-DC inhibit)
CSc1ccc(-c2c(C#N)c(N)nc3c2CCCC3)cc1	Fluor 339 460 3.68 (not shown: DPM-DC inhibit)
C1=Nc2c(Nc3ccccc3)ncnc2Oc2ccccc21	none
Cc1ccc2nc(C(O)C(O)c3nc4ccc(C)cc4[nH]3)[nH]c2c1 (stereo not given)	none
CCOC(=O)C(C)Sc1nc(-c2ccc(OC)cc2)nc2c1c(=O)n(C)c(=O)n2C (stereo not given)	Fluor 339 460 2.16 (not shown: DPM-DC inhibit)
CCCOC(=O)C1=C(C)NC2=C(C(=O)CCC2)C1c1cccs1 (stereo not given)	none
O=C(NC1=NCCS1)c1ccc(-c2ccc(Cl)cc2)o1	Fluor 339 460 2.1 (not shown: DPM-DC inhibit)
Cc1ccc2cc(CN(CCN3CCCC3)C(=O)Nc3ccccc3)c(=O)[nH]c2c1C	none
Cc1ccc2[nH]c(=O)c(CN(CCO)C(=O)NCc3ccccc3)cc2c1	none
Cc1n[nH]c(C)c1S(=O)(=O)N1CCN(C(=O)c2ccco2)CC1	none
CCOC(=O)Cc1c(C)c2c(C)[nH]nc2oc1=O	none
COCCCn1cnc2c(c1=O)c1nc3ccccc3nc1n2-c1ccccc1	Fluor 339 460 3.1
CCCCc1cc(=O)oc2c(CN(C)C)c(O)c(Cl)cc12	Fluor 339 460 2.33 (not shown: DPM-DC inhibit)
CCOc1ccc2nc(SC(C)C(N)=O)[nH]c2c1 (stereo not given)	none
COCCn1c(N)c(S(=O)(=O)c2cccs2)c2nc3ccccc3nc21	Fluor 339 460 3.9 (not shown: DPM-DC inhibit)
Cc1ccc(-c2nc(C#N)c(N3CCCCC3)o2)cc1	Fluor 339 460 2.2 (not shown: DPM-DC inhibit)
COc1ccc(-c2nc(C#N)c(N3CC(C)OC(C)C3)o2)cc1OC (stereo not given)	Fluor 339 460 2.1 (not shown: DPM-DC inhibit)
CCOC(=O)N1CCC(NC(=O)c2cnn3c(C(F)(F)F)cc(-c4cccc(OC)c4)nc23)CC1	Fluor 339 460 3.8 (not shown: DPM-DC inhibit)
CCOC(=O)c1c(NC(=O)Cc2cccs2)sc2c1CCCC2	none
CCn1c(SCC(=O)Nc2nc3ccc(C)cc3s2)nc2c(c1=O)SC(C)C2 (stereo not given)	none
COc1cc(NC(=O)c2ccc3c(c2)OCO3)c2ncccc2c1	DPM-DC inhibit active, Fluor 339 460 3
O=C(NCCS(=O)CCNC(=O)C(F)(F)F)C(F)(F)F	none
CCc1cc2c(CN3CCN(C)CC3)cc(=O)oc2cc1O	Fluor 339 460 3.8 (not shown: DPM-DC inhibit)
O=C(NCCCn1ccnc1)c1cc(-c2cccs2)on1	none
CCN(C)c1ccc(/C=N\n2nnnc2N)cc1	Fluor 339 460 2.5
O=C(CN1CCC(n2nnc3cc(F)ccc32)CC1)NCCc1nc2ccccc2[nH]1	none
CCOc1ncccc1C(=O)OCc1cc(=O)n2c(n1)sc1ccccc12	PMK inhibit 25.0
O=P(CCC(F)(F)F)(CCC(F)(F)F)CCC(F)(F)F	none
COC(=O)c1[nH]c2cccc(OC)c2c1NC(=O)CCN1CC(C)CC(C)C1 (stereo not given)	Fluor 339 460 2.7
CCOC(=O)c1cnc2c(-c3ccccc3)cnn2c1N	Fluor 339 460 2.1
CC1CCCCC1NC(=O)CN1CCC(O)(c2ccc(F)cc2)CC1 (stereo not given)	none
O=C(OC(C(=O)NCC1CCCO1)c1ccc(F)cc1)c1ccco1 (stereo not given)	none
O=c1c2c(nc3c(-c4cccc5ccccc45)c[nH]n13)CCC2	Fluor 339 460 3.6 (not shown: DPM-DC inhibit)
N#CC1=C(N)C(C#N)(C#N)[C@H](c2ccoc2)[C@H]2CN(Cc3ccccc3)CC=C12	Fluor 339 460 2.3
O=c1c2ccccc2oc2ncccc12	none
CCOC(=O)N1CCC(N2C(=O)c3ccc(C(=O)NC4CCCCCC4)cc3C2=O)CC1	none
Cc1nc2sc(C#N)c(N)c2c2c1CCCC2	Fluor 339 460 2.5 (not shown: DPM-DC inhibit)
CC1(C)Cc2c(c(N3CCOCC3)nc3sc(C(=O)N4CCCCC4)c(N)c23)CO1	Fluor 339 460 2.1 (not shown: DPM-DC inhibit)
NC(=O)c1nsnc1-c1ccccc1O	none
CCOc1cc(C(=O)NCCN2CCOCC2)cc(OCC)c1OCC	MK inhibit 50
CCC(=O)Nc1ccc(Cl)c(NC(=O)C(C)C)c1	none
CN(c1ccc(C(=O)NC2CC2)cc1)S(=O)(=O)c1ccccc1	none
Cc1csc2ncc(C(=O)Nc3ccccc3Cl)c(=O)n12	DPM-DC inhibit active[fluoresces], Fluor 339 460 2.01
COc1ccc(CC(=O)Nc2cccc(-c3nnc(-c4ccco4)o3)c2)cc1	none
COC(=O)c1c(C(=O)OC)c2ccncn2c1Cl	DPM-DC inhibit active
COc1cccc2[nH]c3c(N4CCC(C)CC4)ncnc3c12	Fluor 339 460 3.72 (not shown: DPM-DC inhibit)
Cc1cccn2c(=O)c3cc(C(=O)NCCCN4CCCC4=O)n(C)c3nc12	Fluor 339 460 5 (not shown: DPM-DC inhibit)
CC(C)OC(=O)CC(=O)c1sc2nc3c(cc2c1N)CN(C)CC3	Fluor 339 460 4.84 (not shown: DPM-DC inhibit)
